Bioassay records as filed in PubChem BioAssay.
This is a sample that favours compounds with a hit; in the whole collection about 19% have one here.
IL1B secr inh = blocks inflammasome-driven IL-1 beta release. AID 743279. hit rate 4.7% among 360,000. THP-1 LPS/ATP IL-1B secretion, AlphaLISA, 16 h; hits give low values. activity change, % at 57.5 µM; in the data active = activity change below about -50%; inconclusive = mostly about -30% to -49%
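THP-1 cells pretreated 1 hr with compounds (up to 57.5 uM final), then stimulated with LPS (250 ng/mL final) plus ATP (1.25 mM final); secreted IL-1B measured by AlphaLISA after 16 hr, decreased signal indicating inhibition.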
HT1080NT lethal = kills 2HG-producing HT-1080-NT fibrosarcoma cells; HT-1080-NT fibrosarcoma viability, CellTiter-Glo ATP luminescence, 48 h; Potency, µM (doses to about 46.1 µM), without a hit: at the highest dose activity, negative = less viability, hits mostly cytotoxic; hit rate 1.6% among 360,000; AID 686970;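 also: NT is the 2HG producing partner of a matched IDH1 knockdown line; potency is read from the fitted curve at half-maximal effect; 0% = DMSO-treated cells and -100% = media-only wells without cells; nearly all actives have a fitted effect of over 55% in size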
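Luminescent CellTiter-Glo readout after 48 hours of compound exposure at 37 degrees C defined viability of HT-1080-NT cells. Activity was normalized to DMSO wells and cell-free media wells; concentration-response curves were fitted and assigned curve classes.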
HT1080 IDH1KD tx = kills HT-1080 cells with IDH1 knockdown; Potency, µM (top dose mostly 46.1 µM), for the others: at the top dose activity, negative = toxicity, hits mostly cytotoxic; hit rate 2% among 360,000; HT-1080 IDH1 knockdown viability, ATP luminescence, 48 h;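 also: potency is read from the fitted curve at half-maximal effect; 0% = DMSO wells and -100% = cell-free medium wells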
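After a 2 h attachment period, IDH1KD HT-1080 cells took pin-transferred compound for 48 h at 37 °C; ATP-based luminescence after 10 min room-temperature reagent incubation reported viability.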
DT40 TDP1 no CPT = qHTS for Inhibitors of human tyrosyl-DNA phosphodiesterase 1 (TDP1): qHTS in cells in absence of CPT; Potency, µM (series often up to 46.2 µM), for inactives: at the top dose activity change, negative = growth inhibition, most hits filed as inhibitors; AID 686978, 2013; DT40 Tdp1-/- hTDP1 cells, no CPT, ATP luminescence, 48 h; hit rate 15% among 420,000; also: potency is read from the fitted curve at half-maximal effect; nearly all actives have a fitted effect of over 55% in size
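Cells were dispensed at 400 per well, compounds added by pin tool, plates incubated ≥48 hr at 37 °C, then CellTiter-Glo added for 30 min at room temperature before luminescence reading. Line: DT40 Tdp1-/- complemented with hTDP1; camptothecin omitted.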
DT40 TDP1 CPT = DT40-hTDP1 cell growth loss with CPT | chicken DT40 Tdp1-/-;hTDP1 cells + 20 nM CPT, ATP luminescence, 48 h | Potency, µM (series often up to 46.2 µM), inactives show at the highest dose activity change, negative = growth inhibition, actives largely listed as inhibitors | hit rate 12% among 420,000 | AID 686979; also: potency is read from the fitted curve at half-maximal effect; nearly all actives have a fitted effect of over 55% in size
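Chicken DT40 Tdp1-/- cells complemented with human TDP1, 400 cells/well, exposed to compounds plus 20 nM camptothecin for at least 48 h at 37 C; viability read as ATP content by CellTiter-Glo luminescence.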
* marks the source's active call; other numbers are inactive results. Unless noted, calls follow the shape of the dose curve; as a rule, active = well fitted curve in the direction sought with a large enough effect; inconclusive = small, poorly fitted or top-dose-only effect, or another doubt; inactive = no such curve, though single readings can be large; an effect the other way counts as inactive or inconclusive. Unless noted, % is scaled to controls: 0 for no effect and ±100 for the full control effect.

`Cc1cccc(NC(=O)CS(=O)(=O)c2nc(-c3ccccc3)cn2-c2cccc(Cl)c2)c1C` gave DT40 TDP1 no CPT 18µM* and DT40 TDP1 CPT 23µM*.
Screening CCOC(=O)C1CCN(Cc2cn3c(-c4ccc(OC)cc4)nnc3s2)CC1 returned DT40 TDP1 no CPT inconclusive and DT40 TDP1 CPT 21µM*.
For Cc1ccc(NC(=O)CC2Oc3ccccc3NC2=O)cc1C (centres undefined) the results were DT40 TDP1 no CPT -21% and DT40 TDP1 CPT -2%.
Screening CCOC(=O)c1oc2ccc(S(=O)(=O)N3CCOCC3)cc2c1C returned IL1B secr inh 11, HT1080NT lethal 7%, HT1080 IDH1KD tx 7%, DT40 TDP1 no CPT -13% and DT40 TDP1 CPT -17%.
For Cc1ccc(-n2sc3ccccc3c2=O)cc1S(=O)(=O)N1CCCCC1 the results were IL1B secr inh -106*, HT1080NT lethal inconclusive, HT1080 IDH1KD tx inconclusive, DT40 TDP1 no CPT 2.9µM* and DT40 TDP1 CPT 2.3µM*.
For O=C(Nc1nnc(-c2ccc3c(c2)CCCC3)o1)c1ccccc1Cl the results were IL1B secr inh 6, HT1080NT lethal -10%, HT1080 IDH1KD tx inconclusive, DT40 TDP1 no CPT 16µM* and DT40 TDP1 CPT inconclusive.
Screening CCN(C(=O)c1c(C)cc(=O)oc1C)c1ccc2c(c1)OCO2 returned IL1B secr inh 10, HT1080NT lethal -7%, HT1080 IDH1KD tx 6%, DT40 TDP1 no CPT -16% and DT40 TDP1 CPT -5%.
`NC1=NC(c2cn(-c3ccccc3)nc2-c2cccs2)n2c(nc3ccccc32)N1` (centres undefined) gave IL1B secr inh -8, HT1080NT lethal 18µM*, HT1080 IDH1KD tx inconclusive, DT40 TDP1 no CPT -1% and DT40 TDP1 CPT inconclusive.
Screening Cc1cccc(C)c1NC(=O)C1c2ccccc2OCC(=O)N1C1CC1 (centres undefined) returned IL1B secr inh 58, HT1080NT lethal 21%, HT1080 IDH1KD tx 7%, DT40 TDP1 no CPT -25% and DT40 TDP1 CPT 2%.
`CCOc1ccc(CCNC(=O)CN2C(=O)COc3ccc(S(=O)(=O)N(CC)CC)cc32)cc1` gave DT40 TDP1 no CPT inconclusive and DT40 TDP1 CPT 23µM*.
Screening CNC(=O)COc1ccc2oc3c(c2c1)CCCC3 returned IL1B secr inh 8, HT1080NT lethal 25%, HT1080 IDH1KD tx 10%, DT40 TDP1 no CPT -7% and DT40 TDP1 CPT 8%.
`CCN1CCN(c2cc(C)c3cc(NC(=O)c4cccnc4Cl)ccc3n2)CC1` gave IL1B secr inh -4, HT1080NT lethal 1%, HT1080 IDH1KD tx 19%, DT40 TDP1 no CPT -15% and DT40 TDP1 CPT -3%.
Screening O=C(NCC(c1cccs1)N1CCOCC1)c1cccc(S(=O)(=O)Nc2ccc(F)cc2)c1 (centres undefined) returned IL1B secr inh 38, HT1080NT lethal 1%, HT1080 IDH1KD tx 3%, DT40 TDP1 no CPT inconclusive and DT40 TDP1 CPT inconclusive.
`Cn1ncc2c(=O)[nH]c(N)nc21` gave IL1B secr inh 19, HT1080NT lethal 3%, HT1080 IDH1KD tx 4%, DT40 TDP1 no CPT 22% and DT40 TDP1 CPT 21%.
For COC(=O)COc1ccc(-c2nccc(-c3ccc(Br)cc3)n2)cc1 the results were IL1B secr inh -3, HT1080NT lethal inconclusive, HT1080 IDH1KD tx 26%, DT40 TDP1 no CPT inconclusive and DT40 TDP1 CPT 21µM*.
Cc1cc(C(=O)O)ccc1-c1ccc(/C=C2\NC(=O)N(Cc3ccc(F)cc3)C2=O)o1 was read as IL1B secr inh -6, HT1080NT lethal 1%, HT1080 IDH1KD tx 1%, DT40 TDP1 no CPT inconclusive and DT40 TDP1 CPT -29%.
Screening Cc1cc(-c2nn(-c3ccccc3F)cc2CN2CCN(c3ccncc3)CC2)c(C)s1 returned IL1B secr inh -85*, HT1080NT lethal 21µM*, HT1080 IDH1KD tx inconclusive, DT40 TDP1 no CPT inconclusive and DT40 TDP1 CPT inconclusive.
`Cc1ccc(C(O)(c2ccccc2)c2ccccc2C(C)N(C)C)c(C)c1` (centres undefined) gave IL1B secr inh -68*, HT1080NT lethal inconclusive, HT1080 IDH1KD tx inconclusive, DT40 TDP1 no CPT 18µM* and DT40 TDP1 CPT inconclusive.
For CC(=O)c1sc2nc(C)cc(C)c2c1N the results were IL1B secr inh -8, HT1080NT lethal 2%, HT1080 IDH1KD tx -24%, DT40 TDP1 no CPT inconclusive and DT40 TDP1 CPT -23%.
Screening COc1cccc(CN2CCN(C(=O)c3cc(-c4ccccn4)nc4ccc(Cl)cc34)CC2)c1 returned IL1B secr inh 54, HT1080NT lethal -19%, HT1080 IDH1KD tx -1%, DT40 TDP1 no CPT 18µM* and DT40 TDP1 CPT inconclusive.
`CCOc1ccc(CN2CCCC(CO)(Cc3ccc(F)cc3)C2)cc1` (centres undefined) gave IL1B secr inh inconclusive, HT1080NT lethal inconclusive, HT1080 IDH1KD tx inconclusive, DT40 TDP1 no CPT inconclusive and DT40 TDP1 CPT -26%.
Screening Cc1cccc(C)c1NC(=O)C(c1cccs1)N(Cc1ccco1)C(=O)Cn1nnc2ccccc21 (centres undefined) returned IL1B secr inh -3, HT1080NT lethal 8%, HT1080 IDH1KD tx 3%, DT40 TDP1 no CPT 10µM* and DT40 TDP1 CPT inconclusive.
`CCOC(=O)c1cnc(SCc2cccc(C)c2)nc1N` gave IL1B secr inh -15, HT1080NT lethal 9%, HT1080 IDH1KD tx 4%, DT40 TDP1 no CPT inconclusive and DT40 TDP1 CPT -28%.
Screening O=C(CSc1nnc(SCc2cccc3ccccc23)s1)N/N=C/c1c[nH]c2ccccc12 returned IL1B secr inh 31, HT1080NT lethal -19%, HT1080 IDH1KD tx inconclusive, DT40 TDP1 no CPT 16µM* and DT40 TDP1 CPT inconclusive.
Screening Cc1cccc(C)c1Cn1c(C)c(C(=O)NCc2ccc([N+](=O)[O-])cc2)sc1=O returned IL1B secr inh 0, HT1080NT lethal inconclusive, HT1080 IDH1KD tx inconclusive, DT40 TDP1 no CPT 23µM* and DT40 TDP1 CPT inconclusive.
Screening O=S(=O)(Nc1ncccn1)c1ccc(NC(=S)N2CCN(c3cccc(C(F)(F)F)c3)CC2)cc1 returned IL1B secr inh 8, HT1080NT lethal -16%, HT1080 IDH1KD tx -2%, DT40 TDP1 no CPT -15% and DT40 TDP1 CPT -2%.
Screening CCOC(=O)c1c(C(=O)OCC)c(C)n(CCc2ccc(OC)c(OC)c2)c1C returned IL1B secr inh 1, HT1080NT lethal 8%, HT1080 IDH1KD tx 5%, DT40 TDP1 no CPT inconclusive and DT40 TDP1 CPT 23µM*.
O=C1CCCc2ccccc2N1Cc1ccccc1Cl was read as IL1B secr inh -8, HT1080NT lethal -7%, HT1080 IDH1KD tx -8%, DT40 TDP1 no CPT inconclusive and DT40 TDP1 CPT inconclusive.
Screening Cc1ccc(-n2ncc(C(=O)N3CCN(c4ccccc4F)CC3)c2C2CCN(C(=O)OC(C)(C)C)CC2)cc1C returned DT40 TDP1 no CPT -19% and DT40 TDP1 CPT inconclusive.
